Results published in PubChem BioAssay AID647 (Vanderbilt High Throughput Screening Facility, 2007).
The whole screen tested about 2,200 compounds, of which about 1,400 (64%) were called active. So high a share suggests a set chosen from earlier hits. The list is a sample of the results. Values without a mark were called inactive.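 The calls were made as follows: active = luminescence in either replicate above plate mean of wells with a partly effective reference agonist dose plus 3 SD; inactive = the rest.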

Assay: isoproterenol-driven CRE-luciferase response modulation in HEK293 cells, confirmation, counter-screen for D1 allosteric modulator project, cell-based, secondary assay 2, luminescence (AID 647);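 also: isoproterenol raises cAMP through native beta-adrenoceptor Gs so signal bypasses D1; raw luminescence counts from the Envision reader with one value per duplicate well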
Conditions: isoproterenol EC30 counter-screen, at 10 µM, stronger effect = higher value

Row | SMILES | luminescence
1 | O/N=C(\c1ccc2c(c1)OCCO2)C1CCCCC1 | 2880 (active)
2 | COc1cc(NC(=O)N2CCOCC2)cc(OC)c1 | 2540
3 | CCCCSc1nc2c(c(=O)n1CC)SC(C)C2 (stereo unspecified) | 2820
4 | CC1CCN(c2nc3c(c(=O)[nH]c(=O)n3C)n2CCCc2ccccc2)CC1 | 5160 (active)
5 | COC(=O)[C@H](C(C)C)n1c(C)c(C(C)=O)c(C(C)=O)c1C | 2600
6 | C/C(=C\C(=O)c1ccccc1)Nc1cccc(O)c1 | 2540
7 | CCOc1ccc2[nH]c(=O)c(C(c3nnnn3CCOC)N3CCOCC3)cc2c1 (stereo unspecified) | 2250
8 | c1ccc2c(NCC3CCCO3)nc(-c3ccncc3)nc2c1 (stereo unspecified) | 3220 (active)
9 | CCCSc1nc2c(c(=O)[nH]c(=O)n2C)n1CCc1ccccc1 | 6090 (active)
10 | CC(=O)OC(C)C[N+](C)(C)C (stereo unspecified) | 2500
11 | CC(C)n1c(C(O)c2ccccc2)nc2ccccc21 (stereo unspecified) | 2350
12 | CCOC(=O)c1cc(C)sc1NC(=O)C1CCC1 | 4600 (active)
13 | CCOc1cc(C(=O)N2CCc3cc(OC)c(OC)cc3C2)ccc1OC(F)F | 11500 (active)
14 | CCOc1ccccc1C1CC(c2ccccc2)Nc2nc(N)nn21 (stereo unspecified) | 3190
15 | c1coc(-c2nc3nc4ccccc4n3nc2-c2ccco2)c1 | 4380 (active)
16 | CCn1nc(C(=O)OCC(=O)N2c3ccccc3CC2C)c2ccccc2c1=O (stereo unspecified) | 2840
17 | CCc1cc(=O)oc2cc(OCC(=O)N3CCCc4ccccc43)ccc12 | 4550 (active)
18 | N#Cc1c(N)sc2c1CCN(C(=O)OCc1ccccc1)C2 | 5320 (active)
19 | CCSc1nc(C)nc2c1oc1ccccc12 | 3530 (active)
20 | COc1ccc(-c2cc(C(F)(F)F)nc(S(C)(=O)=O)n2)cc1OC | 4780 (active)
21 | O=S(=O)(c1cccs1)N1CCc2ccccc2C1 | 3530 (active)
22 | CCOC(=O)c1c(NC(=O)CSc2nnc(Cc3csc(N)n3)n2C)sc(C)c1C | 2440

Row | SMILES | luminescence
23 | CCSc1ncnc2c(C#N)c3n(c12)CCCCC3 | 6230 (active)
24 | Cc1cc(C(F)(F)F)nn1-c1nc(-c2ccco2)cc(C(F)(F)F)n1 | 3340 (active)
25 | COc1cc(-c2nn3c(-c4cccc(C)c4)nnc3s2)cc(OC)c1OC | 4430 (active)
26 | Cc1nn(-c2ccccc2)c2c1C(=O)NC(=O)C(C)(C)C2 | 3700 (active)
27 | COc1ccc(-c2nnco2)cc1OC | 3030 (active)
28 | COC(=O)C1=C(C)NC2=C(C(=O)c3ccccc32)C1c1ccc(-c2ccc(C(=O)O)cc2)o1 (stereo unspecified) | 2560
29 | CCCc1nc(-c2ccccc2O)n(-c2ccccc2)n1 | 3160 (active)
30 | COc1ccc(-c2nnc(SCC(=O)NC3CCCCC3)o2)cc1OC | 3200 (active)
31 | CN(C)c1nc(N)nc(CSc2nnnn2-c2cccc3ccccc23)n1 | 3420 (active)
32 | CCNc1nc(NCC)nc(N(C)n2cnnc2)n1 | 3650 (active)
33 | CC1(C)Cc2ccccc2-c2nc(CN3CCOCC3)[nH]c(=O)c21 | 3540 (active)
34 | CC(=O)c1ccc(Oc2cc(C)nc(-n3nc(C)cc3C)n2)cc1 | 6880 (active)
35 | Nc1ccc(S(=O)(=O)NC(=O)c2ccccc2)cc1 | 2950
36 | N#CCCN1CCN(S(=O)(=O)c2ccc(S(=O)(=O)NC3CCCCC3)cc2)CC1 | 2440
37 | CN1CCN(CC(O)COCc2ccc3c(c2)OCO3)CC1 (stereo unspecified) | 5380
38 | CC(C)C1C2=C(CC(C)(C)CC2=O)ON1c1ccccc1 (stereo unspecified) | 3320
39 | O=C(C1CCC1)N1CCc2cc(S(=O)(=O)NCc3cccnc3)ccc21 | 3060
40 | c1ccc(-c2nnc3n2NC(c2ccc4c(c2)OCO4)S3)cc1 (stereo unspecified) | 3680 (active)
41 | CCCCc1c(O)nc2n(c1=O)CCS2 | 2460
42 | CCCn1c(=O)c2[nH]c(C3CCCC3)nc2n(CCC)c1=O | 3630 (active)
43 | CCOc1cc(-c2noc(CCC(=O)N3CCOCC3)n2)ccc1OC | 2630
44 | CC1Oc2ccccc2N(Cc2cccnc2)C1=O (stereo unspecified) | 2840 (active)

Row | SMILES | luminescence
45 | C=CCn1cnc2scc(-c3ccccc3)c2c1=O | 3500 (active)
46 | COc1ccc(NC(=O)C2CCCN(S(=O)(=O)c3cccc4cccnc34)C2)cc1OC (stereo unspecified) | 3940 (active)
47 | CCOC(=O)c1c(NC(=O)CSc2nnc(CN3CCOCC3)n2C)sc2c1CCCC2 | 2880
48 | Oc1ccc(-c2csc(Nc3cccnc3)n2)cc1 | 3250 (active)
49 | C#CCNc1nc(C(C)C)nc2c1nnn2Cc1ccccc1F | 3140 (active)
50 | CCOc1cccc(-n2nnnc2-c2ccc(OC)cc2)c1 | 4040 (active)
51 | CCC(=O)NC(=Nc1nc2ccccc2s1)NC(=O)CC | 3180
52 | COc1ccc(Nc2cc(C)nc(-n3nc(C)cc3C)n2)cc1 | 3540 (active)
53 | N#CCSc1nc2ccccc2c(=O)n1-c1ccccc1 | 4560 (active)
54 | CCOC(=O)c1cc2n(c1C)-c1ccccc1C2=O | 3830 (active)
55 | O=C(NCc1ccccn1)c1ccc2nc(-c3ccco3)c(-c3ccco3)nc2c1 | 2550
56 | CCCn1c(=NC(C)=O)c(C(=O)OCC)cc2c(=O)n3ccccc3nc21 | 2650
57 | CC(C)c1cc(C(=O)O)on1 | 2070
58 | CCCCNc1nc2ccccc2nc1NS(=O)(=O)c1cccs1 | 3780 (active)
59 | Cc1ccc(C2CC(c3cccc(Br)c3)n3nc(N)nc3N2)cc1 (stereo unspecified) | 3660 (active)
60 | CCOC(=O)/C=c1\s/c(=C\c2ccccc2OC)c(=O)n1CC(=O)N1CCOCC1 | 3580 (active)
61 | CC1CCN(c2oc(-c3ccccc3F)nc2C#N)CC1 | 3380 (active)
62 | CCCc1nc(N)nc2c1C(=O)CC(C)(C)C2 | 4320 (active)
63 | Cn1c(=O)c2cn(-c3cccc4ccccc34)cc2n(C)c1=O | 3300 (active)
64 | COc1ncnc2c1N=C1CC(C)(C)CC(N)=C1S2 | 2960
65 | CC(=O)Nc1cccc(Oc2cc(C#N)c(C#N)cc2N2CCOCC2)c1 | 4140 (active)
66 | CCOc1ccc2c(c1)cc(CN(C(=O)CC)C1CCCCC1)c1nnnn12 | 3880 (active)
